From PubChem BioAssay (NCATS)
Results filed as inconclusive are left out. Entries that show only a call come without a potency. Calls of active or inactive are those of the source. Calls follow the shape of the dose curve; as a rule, active = well fitted inhibition curve with a large enough effect; inconclusive = small, poorly fitted or top-dose-only effect; inactive = no such curve, though single readings can be large or run the other way.

Assay: qHTS for Inhibitors of ATXN expression: Validation (AID 588378); also: nearly all actives have a fitted effect of over 75% in size
Conditions: cell-based ATXN2 expression reporter assay, luminescence; series mostly up to 57.1 µM
Excerpt: Spinocerebellar ataxia type 2 (SCA2) is a multisystem neurodegenerative disease caused by a dominantly-acting mutation leading to expansion of a polyQ domain in the ataxin-2 protein (ATXN2). SCA2 patients develop progressive ataxia and later lose function in other neuronal systems. Prominent parkinsonian signs develop in some patients. Similar to many neurodegenerative disorders, no symptomatic or disease-modifying treatments are known.
The primary objective of project is to identify compounds inhibiting ATXN2 expression and to test them for efficacy in SCA2 mouse models. To this end, in a collaboration between Dr. Daniel Scoles and scientists at NCGC, a cell-based assay adapted to high-throughput screening has been developed to screen the NIH Molecular Libraries Small Molecule Repository (MLSMR).
NIH Chemical Genomics Center [NCGC]
NIH Molecular Libraries Probe Centers Network [MLPCN]
Assay Submitter (PI): Stefan Pulst and Daniel Scoles, University of Utah
4 ul of HEK293-ATXN2-FFLuc cell suspension (TBD cells/microL in phenol-red free DMEM) are dispensed into Greiner white solid bottom 1536-well assay plates, yielding a final well density of TBD cells/well. Plates are incubated for 2 hrs at 37 degrees C in 5% humidified CO2 to allow cell attachment. Compounds are then transferred via Kalypsys pin tool equipped with 1536-pin array (10nl slotted pins, V&P Scientific, San Diego, CA). In addition, duplicate serial dilutions of the control compounds ChemBridge 5553825, a previously identified ATXN2 expression inhibitor, and a known luciferase inhibitor, are pin-transferred. After incubation at 37 degrees C in 5% humidified CO2 for 24 hrs, CellTiter-Fluor reagent (1 ul) (Promega, Madison, WI) is then added and plates are incubated for 30 minutes, before being transferred to a ViewLux high-throughput CCD imager (PerkinElmer), wherein single end-point fluorescence measurements are acquired using the 405 nm excitation/525 nm emission filter set to assess cell viability. Next, Bright-Glo luciferase substrate detection reagent (3 ul) (Promega, Madison, WI) is added to each well and incubated for an additional 5 minutes. Luminescence is then measured on the ViewLux imager equipped with a clear emission filter using a 2 sec exposure.
Potency is read from the fitted curve at half-maximal effect.

**Q.** For `C#CCN1C(C)=C(C(=O)OC)C(c2cccc([N+](=O)[O-])c2)C(C(=O)OCC)=C1C` (stereo not given), which Potency is on record?
**A.** The Potency was “inactive”.

**Q.** With `O=C(O)CC1CCCc2ccccc2C1O` (stereo not given) as the molecule, how does the Potency read?
**A.** The Potency was “inactive”.

**Q.** With `CO/S(=N\S(=O)(=O)c1ccc(Cl)cc1)c1ccc([N+](=O)[O-])cc1` (stereo not given) as the molecule, how does the Potency read?
**A.** Its Potency is “inactive”.

**Q.** For `CN(C)CCCO[C@@H]1[C@H]2OC(C)(C)O[C@H]2O[C@@H]1[C@H](O)CO`, which Potency is on record?
**A.** Its Potency is “inactive”.

**Q.** With `CN1C2CCC1CC(OC(=O)C(O)c1ccccc1)C2` (stereo not given) as the molecule, how does the Potency read?
**A.** The Potency was “inactive”.

**Q.** With `C[C@@H](NC(=O)/C(C#N)=C/c1ccc(O)c(O)c1)c1ccccc1` as the molecule, how does the Potency read?
**A.** The Potency was “inactive”.

**Q.** Which Potency does the source give for `N[C@@H](CC(=O)O)C(=O)O` here?
**A.** Its Potency is “inactive”.

**Q.** Which Potency does the source give for `COc1cc2nc(N3CCN(C(=O)OCc4ccccc4)C(C(=O)NC(C)(C)C)C3)nc(N)c2cc1OC` (stereo not given) here?
**A.** Its Potency is “inactive”.

**Q.** For `OC[C@H]1O[C@@H](n2cnc3c(Nc4ccccc4)ncnc32)[C@H](O)[C@@H]1O`, which Potency is on record?
**A.** The Potency was “inactive”.

**Q.** With `CCc1c(C(=O)NCCc2ccc(N3CCCCC3)cc2)[nH]c2ccc(Cl)cc12` as the molecule, how does the Potency read?
**A.** Its Potency is “inactive”.

**Q.** Which Potency does the source give for `O=P(O)(O)C(Cl)(Cl)P(=O)(O)O` here?
**A.** Its Potency is “inactive”.

**Q.** Which Potency does the source give for `CNc1ncnc2c1ncn2[C@@H]1O[C@H](CO)[C@@H](O)[C@H]1O` here?
**A.** Its Potency is “inactive”.

**Q.** For `C[C@@H](CN1CCC(Cc2ccccc2)CC1)[C@@H](O)c1ccc(O)cc1`, which Potency is on record?
**A.** Its Potency is “inactive”.

**Q.** For `CN1C2CC(OC(=O)[C@H](CO)c3ccccc3)CC1C1OC12` (stereo not given in full), which Potency is on record?
**A.** The Potency was “inactive”.

**Q.** Which Potency does the source give for `N#C/C(=C\c1ccc(O)c(O)c1)C(=O)c1ccc(O)c(O)c1` here?
**A.** The Potency was “inactive”.

**Q.** Which Potency does the source give for `CCOC(=O)C1=C(C)NC(C)=C(C(=O)OCC)C1c1c(F)c(F)c(F)c(F)c1F` here?
**A.** Its Potency is “inactive”.

**Q.** Which Potency does the source give for `C[N+]1(C)CCC(OC(=O)C(c2ccccc2)c2ccccc2)CC1` here?
**A.** The Potency was “inactive”.

**Q.** Which Potency does the source give for `O=C1NC(=O)/C(=C/c2ccc3nccnc3c2)S1` here?
**A.** The Potency was “inactive”.

**Q.** With `O=C(O)CC[C@@H](C(=O)O)N1C(=O)c2ccccc2C1=O` as the molecule, how does the Potency read?
**A.** The Potency was “inactive”.

**Q.** For `Nc1ncnc2c1ncn2[C@@H]1O[C@H](COP(=O)(O)CP(=O)(O)OP(=O)(O)O)[C@@H](O)[C@H]1O`, which Potency is on record?
**A.** The Potency was “inactive”.

**Q.** Which Potency does the source give for `OCC1O[C@H](O)C(Cl)C(O)C1O` (stereo not given in full) here?
**A.** The Potency was “inactive”.

**Q.** Which Potency does the source give for `OC[C@H]1O[C@@H](n2cnc3c(NC4CCCCC4)ncnc32)[C@H](O)[C@@H]1O` here?
**A.** The Potency was “inactive”.

**Q.** Which Potency does the source give for `O=C(O)c1cc(=O)c2c(Cl)cc(Cl)cc2[nH]1` here?
**A.** Its Potency is “inactive”.

**Q.** With `N#C/C(=C\c1ccc(O)c(O)c1)C(=O)NCc1ccccc1` as the molecule, how does the Potency read?
**A.** The Potency was “inactive”.

**Q.** With `NCCCCCCCCCCN` as the molecule, how does the Potency read?
**A.** Its Potency is “inactive”.

**Q.** Which Potency does the source give for `Cc1ccccc1CNc1ncnc2c1ncn2C1OC(CO)C(O)C1O` (stereo not given) here?
**A.** Its Potency is “inactive”.

**Q.** For `Oc1cc(O)cc(/C=C/c2ccc(O)c(O)c2)c1`, which Potency is on record?
**A.** The Potency was “inactive”.

**Q.** With `COc1cccc(C(=O)NCCN2CCN(c3ccc(Cl)cc3)CC2)c1` as the molecule, how does the Potency read?
**A.** The Potency was “inactive”.

**Q.** Which Potency does the source give for `Cc1cc(NC2CCCCC2)nc(-n2nc(C)cc2C)n1` here?
**A.** The Potency was “inactive”.

**Q.** Which Potency does the source give for `O=c1[nH]c2cc(Cl)c(Cl)cc2[nH]c1=O` here?
**A.** The Potency was “inactive”.

**Q.** For `O=c1[nH]c2cc(C(F)(F)F)ccc2n1-c1cc(C(F)(F)F)ccc1O`, which Potency is on record?
**A.** Its Potency is “inactive”.

**Q.** For `CC1CN(S(=O)(=O)c2cccc3cnccc23)CCN1` (stereo not given), which Potency is on record?
**A.** Its Potency is “inactive”.

**Q.** With `NC(=O)C1=CN(C2OC(COP(=O)(O)OP(=O)(O)OC[C@H]3O[C@@H](n4cnc5c(N)ncnc54)[C@H](OP(=O)(O)O)[C@@H]3O)C(O)C2O)C=CC1` (stereo not given in full) as the molecule, how does the Potency read?
**A.** Its Potency is “inactive”.

**Q.** With `CN(C)c1ccc(/C=C2\C(=O)Nc3ccccc32)cc1` as the molecule, how does the Potency read?
**A.** The Potency was “inactive”.

**Q.** With `Clc1ccc(N2CCN(Cc3cc4ccccn4n3)CC2)cc1` as the molecule, how does the Potency read?
**A.** Its Potency is “inactive”.

**Q.** For `CNC(=O)[C@H]1O[C@@H](n2cnc3c(NCc4cccc(I)c4)ncnc32)[C@H](O)[C@@H]1O`, which Potency is on record?
**A.** Its Potency is “inactive”.

**Q.** With `CN(C)C(N)=NCCC[C@H](N)C(=O)O` as the molecule, how does the Potency read?
**A.** Its Potency is “inactive”.

**Q.** Which Potency does the source give for `CC1(C)CCC=[N+]1[O-]` here?
**A.** The Potency was “inactive”.

**Q.** Which Potency does the source give for `O=C1O/C(=C/Br)CCC1c1cccc2ccccc12` (stereo not given) here?
**A.** Its Potency is 25.1 µM (active).

**Q.** Which Potency does the source give for `CCCCC#Cc1nc(NC)c2ncn([C@@H]3O[C@H](CO)[C@@H](O)[C@H]3O)c2n1` here?
**A.** Its Potency is “inactive”.
